Results on 32 sequences are retold here after PMC12820563, “FoxP3 forms a head-to-head dimer in vivo and stabilizes its multimerization on adjacent microsatellites”.

The full ranking holds about 16,000 sequences; the median of “rpm ratio (pull-down/input)” is about 0.5, and the highest 2% start at about 5.5. The sample holds the highest values, similar sequences and a random draw of the others, so the mix is not that of the screen.

In this assay the target is T1, MBP-FoxP3dN (Mus musculus, UniProt Q99JB6 188-423).
T1 sequence: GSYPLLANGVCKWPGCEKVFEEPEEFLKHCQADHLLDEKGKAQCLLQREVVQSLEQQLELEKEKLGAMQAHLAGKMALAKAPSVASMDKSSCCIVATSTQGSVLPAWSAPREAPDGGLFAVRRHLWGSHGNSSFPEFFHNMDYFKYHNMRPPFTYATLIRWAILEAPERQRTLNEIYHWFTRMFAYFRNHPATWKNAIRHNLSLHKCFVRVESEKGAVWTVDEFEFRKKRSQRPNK
Put plainly: PD-seq (MBP pull-down with sequencing); 20 mM Tris-HCl pH 7.5, 100 mM NaCl, 1.5 mM MgCl2, 0.4 uM protein, 0.1 uM dsDNA library, 30 min, room temperature, amylose pull-down; high values mean tight binding. As to conditions: protein: recombinant; tags: His6-MBP; chain copies: 2; dsDNA, one strand shown. A digest of the protocol: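 Binding is given as reads-per-million enrichment, pull-down over input, with replicates pooled. The bait was an N-terminus-lacking mouse FoxP3 or FoxP1 fragment with a His6-MBP tag, expressed in E. coli and used at 0.4 µM with 0.1 µM Klenow-filled degenerate double-stranded DNA library for 30 min at room temperature in Tris pH 7.5 buffer with NaCl and MgCl2. Amylose resin pull-down with three washes was followed by proteinase K release, PCR barcoding and Illumina sequencing.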
With “GATGATTGTTCTCCCAGCTGATGAATTTTTGGCATCGAGTAAACAAATTTTCCTAATCTTTCTGTTCAAGCGCCATCTAC”, the binding signal was 0.785 RPM ratio (pull-down/input).
Then “GATGATTGTTCTCCCAGCTGATGAATTAGTTAGTTCGAGTAAACAAATTTTCCTAATCTTTCTGTTCAAGCGCCATCTAC”, with 4.22 RPM ratio (pull-down/input).
Then “GATGATTGTTCTCCCAGCTGATGAATTGCATGATTCGAGTAAACAAATTTTCCTAATCTTTCTGTTCAAGCGCCATCTAC”, with 1.35 RPM ratio (pull-down/input); and “GATGATTGTTCTCCCAGCTGATGAATTGCCCAACTCGAGTAAACAAATTTTCCTAATCTTTCTGTTCAAGCGCCATCTAC”, with 0.42 RPM ratio (pull-down/input); and “GATGATTGTTCTCCCAGCTGATGAATTTTATGACTCGAGTAAACAAATTTTCCTAATCTTTCTGTTCAAGCGCCATCTAC”, with 0.491 RPM ratio (pull-down/input).
Take “GATGATTGTTCTCCCAGCTGATGAATTTCTTAGGTCGAGTAAACAAATTTTCCTAATCTTTCTGTTCAAGCGCCATCTAC”: the binding signal is 0.273 RPM ratio (pull-down/input).
For “GATGATTGTTCTCCCAGCTGATGAATTTAGATTATCGAGTAAACAAATTTTCCTAATCTTTCTGTTCAAGCGCCATCTAC”, the binding signal was 1.31 RPM ratio (pull-down/input).
In the case of “GATGATTGTTCTCCCAGCTGATGAATTTTTCCGTTCGAGTAAACAAATTTTCCTAATCTTTCTGTTCAAGCGCCATCTAC”, the binding signal is 0.238 RPM ratio (pull-down/input).
As to “GATGATTGTTCTCCCAGCTGATGAATTTGCATCCTCGAGTAAACAAATTTTCCTAATCTTTCTGTTCAAGCGCCATCTAC”, the binding signal was 7.55 RPM ratio (pull-down/input).
The value for “GATGATTGTTCTCCCAGCTGATGAATTGATTTGATCGAGTAAACAAATTTTCCTAATCTTTCTGTTCAAGCGCCATCTAC” was 0.64 RPM ratio (pull-down/input); that for “GATGATTGTTCTCCCAGCTGATGAATTTTGGCATTCGAGTAAACAAATTTTCCTAATCTTTCTGTTCAAGCGCCATCTAC” was 5.56 RPM ratio (pull-down/input); that for “GATGATTGTTCTCCCAGCTGATGAATTCTGCGTCTCGAGTAAACAAATTTTCCTAATCTTTCTGTTCAAGCGCCATCTAC” was 4.55 RPM ratio (pull-down/input).
The value for “GATGATTGTTCTCCCAGCTGATGAATTTTAGCATTCGAGTAAACAAATTTTCCTAATCTTTCTGTTCAAGCGCCATCTAC” was 5.97 RPM ratio (pull-down/input).
For “GATGATTGTTCTCCCAGCTGATGAATTCGCATGTTCGAGTAAACAAATTTTCCTAATCTTTCTGTTCAAGCGCCATCTAC”, the binding signal is 1.95 RPM ratio (pull-down/input).
Then “GATGATTGTTCTCCCAGCTGATGAATTGACTATGTCGAGTAAACAAATTTTCCTAATCTTTCTGTTCAAGCGCCATCTAC”, with 0.449 RPM ratio (pull-down/input); and “GATGATTGTTCTCCCAGCTGATGAATTAGATCATTCGAGTAAACAAATTTTCCTAATCTTTCTGTTCAAGCGCCATCTAC”, with 0.534 RPM ratio (pull-down/input); and “GATGATTGTTCTCCCAGCTGATGAATTTGATGTATCGAGTAAACAAATTTTCCTAATCTTTCTGTTCAAGCGCCATCTAC”, with 4.63 RPM ratio (pull-down/input).
Then “GATGATTGTTCTCCCAGCTGATGAATTAATAGAGTCGAGTAAACAAATTTTCCTAATCTTTCTGTTCAAGCGCCATCTAC”, with 0.294 RPM ratio (pull-down/input).
The value for “GATGATTGTTCTCCCAGCTGATGAATTCTTAAGTTCGAGTAAACAAATTTTCCTAATCTTTCTGTTCAAGCGCCATCTAC” was 0.237 RPM ratio (pull-down/input); that for “GATGATTGTTCTCCCAGCTGATGAATTGGCATCCTCGAGTAAACAAATTTTCCTAATCTTTCTGTTCAAGCGCCATCTAC” was 4.28 RPM ratio (pull-down/input); that for “GATGATTGTTCTCCCAGCTGATGAATTAGACTCCTCGAGTAAACAAATTTTCCTAATCTTTCTGTTCAAGCGCCATCTAC” was 0.422 RPM ratio (pull-down/input).
For the sequence “GATGATTGTTCTCCCAGCTGATGAATTTGCTGCTTCGAGTAAACAAATTTTCCTAATCTTTCTGTTCAAGCGCCATCTAC”, the binding signal is 3.05 RPM ratio (pull-down/input).
The value for “GATGATTGTTCTCCCAGCTGATGAATTCTGTTAGTCGAGTAAACAAATTTTCCTAATCTTTCTGTTCAAGCGCCATCTAC” was 5.31 RPM ratio (pull-down/input).
The value for “GATGATTGTTCTCCCAGCTGATGAATTGTATGGGTCGAGTAAACAAATTTTCCTAATCTTTCTGTTCAAGCGCCATCTAC” was 1.19 RPM ratio (pull-down/input); that for “GATGATTGTTCTCCCAGCTGATGAATTTTTTATCTCGAGTAAACAAATTTTCCTAATCTTTCTGTTCAAGCGCCATCTAC” was 0.243 RPM ratio (pull-down/input).
Then “GATGATTGTTCTCCCAGCTGATGAATTTGCAAATTCGAGTAAACAAATTTTCCTAATCTTTCTGTTCAAGCGCCATCTAC”, with 0.496 RPM ratio (pull-down/input); and “GATGATTGTTCTCCCAGCTGATGAATTCTTTACGTCGAGTAAACAAATTTTCCTAATCTTTCTGTTCAAGCGCCATCTAC”, with 0.372 RPM ratio (pull-down/input); and “GATGATTGTTCTCCCAGCTGATGAATTTTGAGCATCGAGTAAACAAATTTTCCTAATCTTTCTGTTCAAGCGCCATCTAC”, with 0.906 RPM ratio (pull-down/input).
As to “GATGATTGTTCTCCCAGCTGATGAATTGTATCCTTCGAGTAAACAAATTTTCCTAATCTTTCTGTTCAAGCGCCATCTAC”, the binding signal was 1.61 RPM ratio (pull-down/input).
The value for “GATGATTGTTCTCCCAGCTGATGAATTAAAGCATTCGAGTAAACAAATTTTCCTAATCTTTCTGTTCAAGCGCCATCTAC” was 5.57 RPM ratio (pull-down/input); that for “GATGATTGTTCTCCCAGCTGATGAATTTGTGCTCTCGAGTAAACAAATTTTCCTAATCTTTCTGTTCAAGCGCCATCTAC” was 2.89 RPM ratio (pull-down/input).
Turning to “GATGATTGTTCTCCCAGCTGATGAATTACAACCGTCGAGTAAACAAATTTTCCTAATCTTTCTGTTCAAGCGCCATCTAC”, the binding signal is 0.497 RPM ratio (pull-down/input).
